POLK inh: inhibitors of human DNA polymerase kappa | Q9UBT6 | purified Pol kappa, fluorescent DNA synthesis assay, 10 min | Potency, µM (series often up to 107 µM), for inactives: at the highest dose activity, negative = inhibition, usual class: inhibitors | hit rate 0.53% among 400,000 | AID 588579; note: % is set by controls: 0 for no effect and ±100 for the full control effect
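Pol kappa 10 nM + cpd, 15 min RT; start w/ substrate 50 nM final; fluorescence kinetic read, 0 and 10 min. Neg ctrl: buffer, no enzyme.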
Pol eta inh: blocks human DNA polymerase eta activity; recombinant Pol eta, fluorescent DNA replication assay; Potency, µM (doses to about 114 µM), without a hit: at the highest dose activity change, negative = inhibition, usual class: inhibitors; hit rate 1.2% among 390,000; AID 588591; note: % is set by controls: 0 for no effect and ±100 for the full control effect
Target sequence (Q9Y253 whole entry, looked up): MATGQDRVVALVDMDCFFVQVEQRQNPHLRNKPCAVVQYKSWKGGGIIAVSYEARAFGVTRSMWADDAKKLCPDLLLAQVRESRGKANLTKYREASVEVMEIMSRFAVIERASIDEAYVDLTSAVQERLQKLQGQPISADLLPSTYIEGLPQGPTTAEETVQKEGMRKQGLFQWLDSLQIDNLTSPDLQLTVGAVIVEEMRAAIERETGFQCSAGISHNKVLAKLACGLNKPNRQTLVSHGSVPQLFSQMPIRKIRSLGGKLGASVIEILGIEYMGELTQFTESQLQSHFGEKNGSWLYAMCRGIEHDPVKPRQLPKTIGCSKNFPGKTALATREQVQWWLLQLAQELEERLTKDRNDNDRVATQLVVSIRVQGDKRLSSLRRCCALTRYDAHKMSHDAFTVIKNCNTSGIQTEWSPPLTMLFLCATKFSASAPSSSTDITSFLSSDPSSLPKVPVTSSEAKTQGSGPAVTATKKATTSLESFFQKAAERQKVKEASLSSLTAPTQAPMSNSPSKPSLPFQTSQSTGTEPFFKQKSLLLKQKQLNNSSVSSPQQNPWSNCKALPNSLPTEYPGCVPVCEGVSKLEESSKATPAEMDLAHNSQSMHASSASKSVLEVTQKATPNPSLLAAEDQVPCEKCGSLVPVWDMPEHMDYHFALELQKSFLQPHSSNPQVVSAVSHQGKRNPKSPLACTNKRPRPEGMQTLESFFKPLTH
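Pol eta at 10 nM preincubated with compounds 15 min at room temperature; reaction started with fluorescent substrate (50 nM final) and read kinetically at 0 and 10 min.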
POLB inh: blocks human DNA polymerase beta activity | Potency, µM (highest dose often 114 µM), for inactives: at the top dose activity change, negative = inhibition, most hits filed as inhibitors | P06746 | hit rate 1.3% among 340,000 | Pol beta primer extension/strand displacement, fluorescence kinetic | AID 485314; note: % is set by controls: 0 for no effect and ±100 for the full control effect
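Pol beta (10 nM) and compounds were preincubated 15 min at room temperature, then 50 nM substrate (final) started primer extension/strand displacement. Reads were taken at 0 and 10 min; concentration-response data were fitted to a four-parameter Hill equation.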
FEN1 inhibitor: human FEN1 inhibition; P39748; Recombinant FEN1 flap cleavage, fluorescence, 15 min; Potency, µM (doses to about 114 µM), for inactives: at the highest dose activity change, negative = inhibition, actives largely listed as inhibitors; hit rate 0.35% among 390,000; AID 588795; note: % is set by controls: 0 for no effect and ±100 for the full control effect; nearly all actives have a fitted effect of over 65% in size
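Compounds are tested as a concentration series against 10 nM FEN1; after a 15 min room-temperature preincubation, 50 nM substrate starts cleavage, with plate reads at 0 and 15 min. Normalized responses are fitted by a Hill equation.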
TDP1 block: blocks human tyrosyl-DNA phosphodiesterase 1. AID 485290. recombinant TDP1, AlphaScreen DNA substrate cleavage. Potency, µM (highest dose often 130 µM), without a hit: at the highest dose activity change, negative = inhibition, most hits filed as inhibitors. hit rate 0.28% among 350,000; note: % is set by controls: 0 for no effect and ±100 for the full control effect; nearly all actives have a fitted effect of over 40% in size
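E. coli-derived human Tdp1, 1 nM final. Cpd preinc 15 min RT; substrate 15 nM final, 5 min RT; AS bead mix 10 ug/ml final, 10 min RT. Signal loss = tyrosine-FITC cleavage. No-enzyme wells = max signal.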
Pol iota inh: blocks human DNA polymerase iota activity. Q9UNA4. Pol iota fluorescent replication assay, 10 min. Potency, µM (top dose mostly 115 µM), inactives show at the top dose activity, negative = inhibition, most hits filed as inhibitors. hit rate 1% among 390,000
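Fluorescent replication assay read twice, at 0 min and 10 min after adding 50 nM (final) substrate. Enzyme (10 nM) and compounds were first incubated 15 min at room temperature; enzyme-free buffer wells were negative controls.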
* hit, by the source's call; ? = inconclusive; nt = no result shown; [ ] = another dose, or the depositor's remark. Most compounds without a hit are left out; they make up all but 2.4% or so of the library. Calls come from the whole dose curve; as a rule, active = well fitted curve in the direction sought with a large enough effect; inconclusive = small, poorly fitted or top-dose-only effect, or another doubt; inactive = no such curve, though single readings can be large; an effect the other way counts as inactive or inconclusive. Potency is the fitted concentration of half-maximal effect.

SMILES	POLK inh	Pol eta inh	POLB inh	FEN1 inhibitor	TDP1 block	Pol iota inh
O=C(Nc1ccc(-c2nc3cccnc3s2)cc1)c1ccco1	-0.4%	-0.7%	?	-6.1%	2.1%	?
Cc1cccc(-n2c(C)cc(/C=C3\C(=N)N4N=C(CC(C)C)SC4=NC3=O)c2C)c1	-6.5%	-17.5%	3.1%	-6.6%	8.5%	-6.3%
COc1ccccc1OCCSc1nc(-c2ccc(C(C)(C)C)cc2)nc2cc(=O)[nH]n12	-5.5%	?	12.0%	-26.5%	0.0%	-18.5%
CCC(=O)Nc1cccc(NC(C)=O)c1	nt	nt	22.4µM*	nt	-6.6%	nt
CC(C)Nc1nc(C#N)nc(Nc2ccccc2)n1	nt	nt	nt	nt	5.6%	nt
C[N+]12CCCC[C@@H]1CCC(=C(c1cccs1)c1cccs1)C2 (some centres not stated)	1.7%[19.4 µM]	nt	nt	nt	nt	nt
O=C(NN=C1CCCC1)c1ccccc1[N+](=O)[O-]	-3.7%	-15.0%	27.4%	16.4%	39.8µM*	24.9%
COc1cc(/C=N/NC(N)=S)ccc1OCC(=O)N1CCOCC1	-1.4%	-4.0%	-9.6%	10.1%	0.0%	111.5%
Cc1ccc(OCCCSc2nc(-c3ccc(C(C)(C)C)cc3)nc3cc(=O)[nH]n23)cc1C	-19.8%	44.7µM*	?	?	0.0%	0.8%
O=S(=O)(Cc1noc(-c2ccc(Cl)cc2)n1)Cc1ccco1	?	-1.9%	14.1µM*	-16.2%	2.9%	50.1µM*
O=C(Nc1ccc(Cl)cn1)c1cc2c(s1)-c1ccccc1OC2	4.4%	-1.6%	18.5%	-17.4%	-9.4%	10.7%
O=C(COc1ccc2c3c(c(=O)oc2c1)CCC3)Nc1ccc(CCO)cc1	-3.4%	50.1µM*	?	12.9%	39.8µM*	?
COc1ccc(-c2ccc3c(c2)S(=O)(=O)c2cccc(C(=O)NCCOc4ccccc4Cl)c2C3=O)cc1OC	-10.7%	?	nt	11.9%	28.2µM*	12.7%
CCOC(=O)CSC1=C(C#N)C(c2ccc(C)cc2)C2=C(CCCC2=O)N1 (configuration not stated)	-4.3%	-11.4%	7.3%	-11.8%	4.7%	10.4%
COc1ccc(CCN2C(=O)/C(=C\c3ccco3)SC2=S)cc1OC	-7.5%	-18.6%	28.2µM*	-6.8%	2.5%	?
COC(=O)c1[nH]c2c(c1C)C(=O)CC(c1cccc(OC)c1)C2 (configuration not stated)	-22.3%	-4.5%	44.7µM*	-0.8%	nt	?
COc1ccc(/C=N/NC(=O)c2ccc(-n3cnnn3)cc2)cc1	-4.0%	-16.4%	nt	0.5%	-14.8%	20.5%
COC(=O)c1ccc([C@H]2Nc3ccc(S(=O)(=O)Nc4ccc(C)cc4)cc3[C@H]3C=CC[C@H]32)cc1	-17.7%	?	?	-8.9%	nt	?
O=C(NC1CCCCC1)[C@@H]1CC=C[C@@H]2CCN(Cc3ccc(Cl)c(Cl)c3)C(=O)[C@@H]21	-8.7%	nt	nt	15.1%	nt	-7.5%
NC(=O)c1c(NC(=O)CN2C(=O)NC(Cc3ccccc3)C2=O)sc2c1CCC2 (configuration not stated)	?	?	?	3.8%	2.7%	44.7µM*
CCOc1ccc(/C=C/C(=O)Nc2sc3c(c2C(=O)OC)C(C(=O)OC)CC3)cc1 (configuration not stated)	-7.8%	50.1µM*	35.2%	?	-12.8%[12.3 µM]	?
O=C(c1ccc2c(=O)n(Cc3ccc4c(c3)OCO4)c(=S)[nH]c2c1)N1CCN(Cc2ccccc2)CC1	-6.1%	nt	nt	-23.0%	nt	19.2%
CCNc1nc(C#N)nc2c1ncn2-c1cccc(Cl)c1	nt	nt	nt	nt	-1.0%	nt
O=C(OCc1ccccc1Cl)c1ccc(-c2nnn(Cc3ccccc3)n2)cc1	-7.5%	nt	6.1%	-10.8%	-7.1%	3.1%
COc1ccc2c(CNC3CCCCCC3)c(C(=O)O)n(Cc3ccccc3F)c2c1	-10.1%	1.0%	11.2%	-1.8%	2.6%	-6.1%
SMILES	POLK inh	Pol eta inh	POLB inh	FEN1 inhibitor	TDP1 block	Pol iota inh
Cc1ccc(NC(=O)c2nc[nH]c2C(=O)N2CCOCC2)c(C(=O)c2ccccc2)c1	-13.8%	-5.2%	?	12.2%	1.2%	79.4µM*
CC(=O)Nc1ccc(NC(=O)COC(=O)c2ccc(S(=O)(=O)NCc3ccco3)cc2)cc1	-11.9%	-6.9%	nt	0.0%	-2.4%	-17.2%
CCOC(=O)c1sc(NC(=O)C2C3C=CC(C3)C2C(=O)O)nc1C (configuration not stated)	-13.2%	-1.3%	?	4.0%	79.4µM*	?
O=C(O)CSc1c2c(nc3cc(C(=O)Nc4cccc(C(F)(F)F)c4)ccc13)CCC2	?	39.8µM*	?	-4.8%	0.7%	?
COC(=O)/C=C/C(C)=C/C=C/C(C)=C/C=C/C=C(C)/C=C/C=C(C)/C=C/C(=O)O	31.6µM*	nt	nt	nt	nt	nt
Cc1c(Cl)cccc1-n1ncc(C(=O)N2CCc3ccccc3C2)c1C1CCN(C(=O)OC(C)(C)C)CC1	0.3%	-18.4%	29.0%	7.8%	0.0%	20.3%
O=C(N/N=C/c1ccccc1[N+](=O)[O-])c1ccc2nc[nH]c2c1	-0.2%	-18.6%	22.3%	11.4%	-3.5%	-8.0%
Cc1c(C(=O)O)oc2c1-c1nn(Cc3ccc(Cl)cc3)cc1CC2	-34.4%	nt	25.1µM*	-11.5%	2.5%	?
O=C(NC(=S)Nc1cccc2ncccc12)c1ccco1	3.3%	-11.7%	18.3%	-2.1%	-4.3%	2.4%
O=C(CCC1N=C2c3ccccc3N=C(SCc3ccc(Cl)cc3)N2C1=O)NCCc1ccccc1 (configuration not stated)	-37.8%	-14.9%	16.4%	-16.9%	5.9%	89.1µM*
O=c1cc(-c2ccc(O)c(O)c2)oc2ccccc12	14.1µM*	nt	nt	nt	7.7%	nt
O=C(N/N=C/c1ccc([N+](=O)[O-])cc1)c1cccs1	?	?	31.6µM*	-1.3%	nt	70.8µM*
CC(=O)Nc1ccc(/C(C)=N\NC(=O)c2ccc(-c3ccccc3)cc2)cc1	nt	nt	39.8µM*	nt	0.0%	nt
C=CCOC(=O)C(=O)/C=C/c1ccc2c(c1)Cc1ccccc1-2	-5.7%	3.2%	8.2%	-7.1%	6.4%	12.6µM*
CC(/C=C1\SC(=S)N(CCC(=O)Nc2ccccc2O)C1=O)=C\c1ccccc1	-7.8%	-18.6%	2.7%	4.2%	2.1%	11.0%
CCc1ccc(OCC(=O)N(Cc2cccs2)c2ccc(Cl)cc2)cc1	-6.4%	-12.9%	-1.1%	-0.9%	nt	24.1%
COc1cc(C(=O)/C=C/Nc2ccc(NC(C)=O)cc2)cc(OC)c1OC	-12.8%	-20.8%	70.8µM*	0.4%	-5.5%	-9.9%
O=C(N/N=C/c1ccc2c(c1)OCO2)c1cc(-c2ccco2)nc2ccccc12	?	?	nt	10.6%	-14.8%	3.16µM*
C=C(CC)C(=O)c1ccc(OCC(=O)O)c(Cl)c1Cl	-7.1%	79.4µM*	0.6%	-13.8%	2.7%	10µM*
O=C(O)/C(=C\c1cccc(C(F)(F)F)c1)c1ccc(S(=O)(=O)N2CCCC2)s1	-15.6%	?	nt	14.3%	-1.2%	?
CN(C)c1ccc(C2C=C(c3ccccc3)Nc3nnnn32)cc1 (configuration not stated)	4.0%	4.6%	-0.5%	20.1%	nt	-2.9%
